Assay outcomes from PubChem BioAssay.
Shown are actives, neighbours in structure and some others; about 3% of the full set was active somewhere.
IEC-6 cytotox: kills IEC-6 intestinal cells in KLF5 counter-screen; IEC-6 cytotoxicity, luminescence viability; inhibition, % at 5 µM; 290,000 tested, 0.78% active;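 further: 0% = plate median of test compound wells and 100% = cytotoxic reference compound wells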
CSC inhib: cancer stem cell inhibition | cancer stem cell-like cells viability, luminescence | inhibition, % at 7.5 µM | 300,000 tested, 1.1% active; in the data active means inhibition above about 75%; tested in HMLE shEcad cells
SKKanGAS inh: SKKanGAS growth inhibition | S. pyogenes SKKanGAS, kanamycin growth, BacTiter-Glo, 6 h | AID 1662 | inhibition, % at 7.5 µM | 300,000 tested, 1.3% active;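 active means mean replicate score, as percent of positive control median, at least 50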;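 further: strain carries kanamycin resistance gene driven by streptokinase promoter and grows in 40 µg/ml kanamycin; loss of luminescence reflects streptokinase promoter inhibition or plain growth inhibition; 0% = median of DMSO wells and 100% = positive control at its reference dose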
KLF5 inhibitor: kruppel-like factor 5 inhibition; DLD-1 KLF5 promoter-luciferase reporter, luminescence; inhibition, % at 5 µM; 290,000 tested, 0.23% active;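 active means inhibition above a per-plate limit of that plate's mean compound inhibition plus 3 SD, cut at about 60% in these data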;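 further: 0% = DMSO wells and 100% = LY294002 at 200 µM; higher means less KLF5 promoter-driven luciferase light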
aSyn UTR inh: 5' untranslated region of α-synuclein, MLPCN primary screen. 300,000 tested, 0.82% active. inhibition, % (tested at 7.5 µM). alpha-synuclein 5'UTR reporter, inhibitor activity; in the data active means inhibition above about 60%;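 further: H4 neuroglioblastoma cells stably carrying SNCA 5'UTR luciferase fusion; 0% = DMSO wells and 100% = positive control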
IEC-6 tox confirm: IEC-6 cytotoxicity, confirmation assay; shares compounds with IEC-6 cytotox; inhibition, % at 5 µM; 1,900 tested, 63% active; IEC-6 rat intestinal epithelial viability, luminescence;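 further: 0% = vehicle and 100% = reference cytotoxic drug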
The depositor's hits bear a star; . = not tested or not shown. Unless noted, no stated cut-off is given here; in the data, active means inhibition above about 22%; inactive means the rest.

SMILES | IEC-6 cytotox | CSC inhib | SKKanGAS inh | KLF5 inhibitor | aSyn UTR inh | IEC-6 tox confirm
CC(=O)NC1=NN(C(C)=O)C(C)(c2cccs2)S1 (stereo not given) | 56* | 8 | 0 | 8 | 39 | 38*
CC(=O)CC1OC(=O)C(Br)=C1NCc1ccccc1 (stereo not given) | 34* | 41 | 4 | -28 | 1 | 9
C=CCN1C(=O)C(O)(CC(=O)c2ccco2)c2cc(Br)ccc21 (stereo not given) | 87* | 30 | -5 | -3 | -15 | 23*
O=C(N/N=C/c1cccnc1)c1cc(-c2ccc(Br)cc2)nc2ccccc12 | 26* | 3 | . | 11 | . | 21
Cc1c(C(=O)OC2CCCC2)[nH]c2c1C(=O)CC(c1ccco1)C2 (stereo not given) | 88* | 64 | 6 | 56 | 56 | 57*
COc1cc2c(cc1OC)CN(C(=O)/C=C/c1ccccc1[N+](=O)[O-])CC2 | 24* | -11 | 2 | 15 | -52 | 16
Fc1ccc(-c2csc(/C=C/c3ccc4c(c3)OCO4)n2)cc1 | -1 | 11 | -9 | 8 | -186 | .
CCOC(=O)c1cccc(NC(=O)CC2Oc3ccccc3NC2=O)c1 (stereo not given) | 3 | -24 | -9 | -28 | 6 | .
CCC1=Nc2cc(C(=O)NCCCOC)ccc2Sc2ccccc21 | 88* | 56 | 6 | 48 | 74* | 60*
COC(=O)c1c(C(=O)OC)c(-c2ccc(Br)cc2)n2c1CS(=O)C2 (stereo not given) | -4 | -3 | 0 | 4 | 17 | .
Cc1ccc(/C=N/NC(=O)c2cc(-c3ccncc3)nc3ccccc23)o1 | 65* | . | -4 | 60 | -12 | 45*
CC(=O)O[C@H]1C(=O)[C@@]2(C)C([C@H](OC(=O)c3ccccc3)[C@]3(O)C[C@H](OC(=O)[C@H](O)[C@@H](NC(=O)c4ccccc4)c4ccccc4)C(C)=C1C3(C)C)[C@]1(OC(C)=O)CO[C@@H]1C[C@H]2O (stereo not given in full) | 84* | 49 | 9 | 56 | 102* | 77*
Nc1nc(Nc2ccccc2F)nc(N2CCCC2)c1[N+](=O)[O-] | 23* | 24 | 0 | -16 | -131 | 22*
CC(C)Cc1ccc(C(C)C(N)=NCCc2ccccc2)cc1 (stereo not given) | 64* | 59 | 6 | -9 | -75 | 99*
O=C(c1ccccc1)c1ccc(OCC(O)CN2CCCCC2)cc1 (stereo not given) | 3 | 59 | 6 | -7 | 1 | .
CCn1c(=O)c2c(O)cc(=O)oc2c2ccccc21 | 2 | -4 | -1 | -15 | 8 | .
CCc1ncc(CN2CCC(C(=O)Nc3cccc(-c4cscn4)c3)CC2)cn1 | 0 | -15 | -2 | -26 | 33 | .
Cc1cc2c(cc(C(=O)OCC(=O)NCc3cccs3)n2C(C)C)o1 | 77* | 66 | 3 | 58 | 39 | 55*
Cc1ccc2ccc3ccc(C)nc3c2n1 | 91* | 8 | 15 | 51 | 72* | 37*
COC(=O)/C=C1\SC(=Nc2ccc(OC)cc2)NC1=O | -9 | -2 | -20 | 0 | -33 | .
COc1cc2c(cc1OC)CN(C(=O)/C=C/c1cccs1)CC2 | 59* | 57 | -7 | 47 | 31 | 52*
CCOC(=O)Cc1csc(NC(=O)c2cc(=O)c3ccccc3o2)n1 | 2 | 3 | -5 | -15 | -39 | .
Cc1c(C(=O)OCC(C)C)[nH]c2c1C(=O)CC(c1ccco1)C2 (stereo not given) | 81* | . | 6 | 47 | 70* | 57*
CCNc1nc(OC)nc(N2CCC(Cc3ccccc3)CC2)n1 | -8 | -5 | 5 | -9 | 32 | .
Nc1ccc(-c2nc3ccc(N)cc3[nH]2)cc1 | -1 | 10 | -4 | -61 | -62 | .
SMILES | IEC-6 cytotox | CSC inhib | SKKanGAS inh | KLF5 inhibitor | aSyn UTR inh | IEC-6 tox confirm
CCn1cc(CN2CCC(n3nccc3NC(=O)c3ccc(OC)cc3)CC2)cn1 | -8 | 13 | -8 | -24 | -20 | .
COc1ccc(C2=NOC(C(=O)NCc3ccco3)C2)cc1 (stereo not given) | 25* | . | -2 | 15 | -77 | 35*
COc1ccc(C(=O)c2ccccc2)c(OCC(=O)NC2CC2)c1 | -2 | 11 | 9 | -4 | 5 | .
COc1ccccc1-c1cc(C(=O)N/N=C/c2ccc(C)o2)c2ccccc2n1 | 3 | . | -2 | -13 | -2 | .
CN=C1S/C(=C\c2ccc(N3CCCC3)c(F)c2)C(=O)N1C | 0 | 47 | 36 | -27 | -139 | .
COc1ccccc1OCCCc1c(C)n[nH]c1C | 7 | -5 | -6 | -48 | -6 | .
O=C(NC1CC(=O)N(c2ccc(Cl)cc2)C1)C1CC1 (stereo not given) | . | -5 | -10 | . | 18 | .
COCCn1c(=O)c2c(nc3n2CC(C)CN3Cc2ccccc2)n(C)c1=O (stereo not given) | -1 | 0 | 7 | -12 | 14 | .
Cn1ncc2c(O/N=C(\N)c3ccc(C(C)(C)C)cc3)ncnc21 | 93* | 108* | 0 | -30 | 104* | 21
O=C(CCl)N(c1ccccc1)c1c[nH]c2ccccc12 | 34* | 59 | -2 | 1 | 30 | 10
CC1(C)CC1C(=O)Nc1ccc([N+](=O)[O-])cc1Br (stereo not given) | 16 | 0 | -1 | -17 | 28 | .
Cc1c(O)ccc(C(=O)CN2CCN(Cc3ccc4c(c3)OCO4)CC2)c1O | 60* | 4 | 1 | 7 | 6 | 4
COc1cc(C(=O)NC(=S)Nc2ccc3[nH]c(=O)[nH]c3c2)cc(OC)c1OC | 0 | -10 | 4 | -4 | -4 | .
COc1ccc(S(=O)(=O)N2CCC(C(=O)NN3CCCCC3)CC2)cc1OC | . | -7 | . | . | . | .
COc1cc(C)ccc1S(=O)(=O)n1nc(C)cc1C | 0 | -5 | 3 | -16 | -40 | .
CCCNc1nc(-c2ccccc2)c(C(=O)OCC)cc1C#N | 46* | 51 | -4 | 30 | 94* | 75*
O=S(=O)(NC1c2cccc3cccc(c23)C1N1CCNCC1)c1ccc(Cl)cc1 (stereo not given) | 36* | 0 | 4 | 10 | 4 | 8
CCC(=O)N1CCc2cc(S(=O)(=O)NCCC(=O)N3CCN(c4cccc(C)c4)C(C)C3)ccc21 (stereo not given) | -2 | -2 | -2 | 1 | 35 | .
Cc1ccc2oc(/N=C(\N)NC(=O)C3CC3)nc2c1 | 32* | 50 | -5 | -14 | 5 | 31*
Cc1nn2c(NCc3ccccn3)c3c(nc2c1-c1ccccc1)CCC3 | 95* | 31 | 42 | 27 | 5 | 15
O=c1[nH]c(NCc2ccco2)nnc1Cc1ccccc1Cl | 22* | 54 | 1 | 18 | 9 | 14
Cc1ccc(-c2[nH]ncc2/C=C(\C#N)C(=O)NC2CCCCC2)cc1 | 22* | . | 11 | 13 | 56 | 18
CCc1ccc(CNC(=O)Cc2ccc(NC(=O)C3=C(C)OCCS3)cc2)cc1 | 78* | 61 | -1 | 43 | 66* | 53*
Cc1cc(-c2ccccc2)nc(N2CCN(c3ccccn3)CC2)n1 | 26* | 1 | -8 | -25 | 3 | 41*
